High-throughput results from PubChem BioAssay.
Hits are enriched below; roughly 3.5% of the tested compounds scored in any of these assays.
Pf apPOL inh: Pf-apPOL DNA polymerase inhibition; inhibition, % at 10 µM; actives 0.25% (n = 210,000); Recombinant Pf-apPOL, molecular beacon fluorescence, 1.5 h
mHTT-CaM PPI inh: inhibitors of human mutant huntingtin-calmodulin interaction | AlphaScreen His-mHTT/GST-CaM binding, luminescence | P42858 | actives 3.6% (n = 190,000) | AID 1671202 | inhibition, % at 15 µM
Large screens that a line does not name were inactive. Cut-off read from the data, not from the text of the source: active = inhibition above about 50%; inactive = the rest.

O=C(Nc1ccc(NC(=O)c2ccc(Br)o2)cc1)c1ccccc1	none
COc1ccc(C(CC(=O)N2CCCC2)c2c(O)cc(OC)cc2OC)cc1 (centres undefined)	none
CCn1c(=O)c(-c2ccc(C(=O)NC(C)(C)C)cc2)nc2ccccc21	none
COc1cc(OC)cc(C(=O)N2CCN(c3nc(CN4CCC(C)CC4)cs3)CC2)c1	none
COc1ccc(NC(=O)C2CC(c3cc(OC)c(OC)c(OC)c3)=NO2)cc1OC (centres undefined)	none
CCOc1ccc(C2CC(c3ccccc3O)=NN2)cc1 (centres undefined)	none
CCN(CC)c1ccc(N=C2C(=O)Nc3ccccc32)cc1	mHTT-CaM PPI inh 100
CCCCOc1ccc(NC(=O)NCC(C)(O)c2ccc3c(c2)OCO3)cc1 (centres undefined)	none
COc1ccc(OC)c(CNc2sc3c(c2C(=O)Nc2cc(OC)ccc2OC)CCC3)c1	mHTT-CaM PPI inh 66
Cc1cccc(CNC(=O)c2nn(C)c3c2CN(C(=O)c2c(F)cccc2F)CC3)c1	none
Cn1cc(Br)c(C(=O)n2cc([N+](=O)[O-])cn2)n1	none
CC1(C)CC2CC(C)(CN2C(=O)CCN2C(=O)c3ccccc3C2=O)C1 (centres undefined)	none
COc1ccc2[nH]cc(CCN3CC(C(=O)Nc4nnc(C(C)C)s4)CC3=O)c2c1 (centres undefined)	none
COc1ccc(N2C(=O)CCC(C(=O)Nc3ccc(C)c(F)c3)C2c2ccc(F)cc2)cc1 (centres undefined)	none
Cc1cccn2c(=O)c3cc(C(=O)NCCc4ccccc4)c(=N)n(CCOCCO)c3nc12	none
CCCn1ncc(N2CCC(C(=O)NC(C)c3ccc(OC)cc3)CC2)cc1=O (centres undefined)	none
Cc1ccc(C(=O)Nc2c3c(nn2C(C)(C)C)CSC3)cc1[N+](=O)[O-]	none
COc1ccc(C2=NN(C(=O)CN3CCCCC3)C(c3ccc(C)cc3C)C2)cc1 (centres undefined)	mHTT-CaM PPI inh 100
CN(C)c1ccc(/C=C2\C(=O)NN(c3cccc(Cl)c3)C2=O)cc1Br	none
Cc1ccc(CNC(=O)c2cc(NC(=O)C(C)C)cc3nc(C)ccc23)cc1	none
Cc1ccc(-c2ccc(CN3C(C)C(=O)N(Cc4cn(CC5CCCCC5)nn4)CCS3(=O)=O)cc2)cc1 (centres undefined)	none
CC(C)(C)C1=CC(=O)c2c(ccc(C(C)(C)C)c2O)C1=O	mHTT-CaM PPI inh 58
O=C1c2ccccc2C(=O)c2c1cc(S(=O)(=O)O)c(O)c2O	mHTT-CaM PPI inh 52.0 (no result: Pf apPOL inh)
CCSc1sccc1C1C(C#N)=C(N)N(c2ccccc2)C2=C1C(=O)CCC2 (centres undefined)	none
O=S(=O)(c1ccc(-c2csc(=Nc3ccc(F)cc3)n2CCCO)cc1)N1CCOCC1	none
Cc1nn(-c2nc3ccccc3s2)c2c1C(c1ccccc1)CC(=O)N2 (centres undefined)	none
Cc1ccc(NC(=O)CSc2nnc3c4ccccc4n(C)c3n2)cc1	none
COCCCN1C(=S)NC2c3cc([N+](=O)[O-])ccc3OC1(C)C2C (centres undefined)	none
CN(C)c1cccc(C(=O)Nc2ccc3ncnc(N4CCCC4)c3c2)c1	mHTT-CaM PPI inh 76
CC(=O)Nc1ccc(S(=O)(=O)NC(C)C(=O)O)cc1 (centres undefined)	none
O=C(CNC1=NCCC1)c1ccc(-c2ccccc2)cc1	mHTT-CaM PPI inh 100
CNC(=O)Nc1ccc(C2(C(=O)NC3CCCCC3)CCC2)cc1	none
CCNC(=O)c1c(-c2cccnc2)noc1C	none
CN(C)CCNC(=O)NCC12CC3CC(C1)CC(c1ccccc1)(C3)C2	mHTT-CaM PPI inh 78.7
Cc1nc(CSc2ccc3nnc(-c4ccccn4)n3n2)cs1	mHTT-CaM PPI inh 76
CCCOc1ccccc1/C=C1\C(=O)Nc2ccc(Br)cc21	mHTT-CaM PPI inh 97
CC(C)Oc1ccc(C(=O)Nc2c3c(nn2C(C)(C)C)CS(=O)C3)cc1 (centres undefined)	none
CCc1ccc(N(CC(=O)N2CCN(c3ccccc3)CC2)S(=O)(=O)c2ccccc2)cc1	mHTT-CaM PPI inh 54
O=C(O)CNC(=O)/C(=C\c1ccccc1F)NC(=O)c1ccccc1	none
CN(CCO)CCCCOc1ccc2c(c1)C(=O)c1cc(OCCCCN(C)CCO)ccc1-2	mHTT-CaM PPI inh 60.0
COc1ccc(NS(=O)(=O)c2ccc3[nH]c4c(c3c2)CCCC4)cc1	mHTT-CaM PPI inh 80
O=C1CCC[C@@H]2C=C[C@H](c3ccc(Br)cc3)[C@H]3CCN1[C@@H]32	mHTT-CaM PPI inh 52
O=Cc1ccc(-c2c(-c3ccccc3)oc3c2C(OCCCCO)CCC3)o1 (centres undefined)	mHTT-CaM PPI inh 60.8
O=C1C2=C(Nc3[nH]n(-c4ccccc4)c(=O)c3C2c2ccc([N+](=O)[O-])cc2)c2ccccc21 (centres undefined)	mHTT-CaM PPI inh 50.0
CCC(=O)N1CCc2cc(N3CC(C(=O)NCc4cccc(C)c4)CC3=O)ccc21 (centres undefined)	none
COc1ccc(NC(=O)c2cccnc2)cc1	none
CC(=O)N1c2ccccc2NC2=C(C(=O)CC(C)(C)C2)C1CC1CC=C(C)C1(C)C (centres undefined)	none
Cn1nc(-c2nc(-c3ccccc3F)no2)c2c1CCN(C(=O)c1ccccc1)C2	none
Cc1ccc(S(=O)(=O)N=C2C=C(Nc3cccc(C(=O)O)c3)C(=O)c3ccccc32)cc1	mHTT-CaM PPI inh 62
CC(=O)N1CCC2(CC1)N=C(c1ccccc1)CC(c1cc(Cl)ccc1O)N2 (centres undefined)	mHTT-CaM PPI inh 65
COc1cc(C(=O)Nc2cccc(-c3nc4ncccc4o3)c2)cc(OC)c1OC	none
CCCCNC(=O)C1CCCN(c2ccc(N3CCOCC3)nn2)C1 (centres undefined)	none
CS(=O)(=O)N(CC(=O)Nc1ccccc1Cl)c1ccc(F)cc1	none
O=C(NC1CC2CC1N(C(=O)NCCc1ccccc1)C2)c1ccccc1 (centres undefined)	none
Cn1cccc1CN1CCC(c2nc(-c3ccccc3)no2)C1 (centres undefined)	mHTT-CaM PPI inh 50
C=C1CCN([C@H](C(=O)NCc2ccc(Cl)c(Cl)c2)C(C)C)S(=O)(=O)c2ccccc21	mHTT-CaM PPI inh 74
O=C1NC(=Nc2ccccc2Cl)S/C1=C\c1cccc([N+](=O)[O-])c1O	none
CCOc1ccc(-c2csc(Nc3ccc(F)cc3)n2)cc1[N+](=O)[O-]	mHTT-CaM PPI inh 91
Cc1ccnc(N2CCCC(C(=O)NCCN3CCCC3)C2)n1 (centres undefined)	none
CC(C)(C)CC(C)(C)c1ccc(OCC(O)C[N+](C)(C)C)cc1 (centres undefined)	none
CCCN1CCn2cc(C(=O)N3CCN(c4ccc(Cl)cc4)CC3)nc2C1	none
Cn1cnnc1-c1cccc(NC(=O)c2ccc(F)cc2)c1	none
CCNC(=O)C1CC(=O)N(CCc2c[nH]c3ccc(Cl)cc23)C1 (centres undefined)	none
CC1CC(C)CN(S(=O)(=O)c2ccc3[nH]cc(C(=O)NC4CCCCCC4)c(=O)c3c2)C1 (centres undefined)	none
COCCCNC(=O)c1cnn2c(C)c(Cc3ccc(Cl)cc3)c(C)nc12	mHTT-CaM PPI inh 90
CCCCC[C@H](C)N1C[C@H](COCc2ccccc2)Oc2cc(N3CCC[C@@H]3CO)ccc2S1(=O)=O	none
Cc1cc(OCC(O)CN2CCN(Cc3ccc4c(c3)OCO4)CC2)ccc1Cl (centres undefined)	mHTT-CaM PPI inh 90.2
CC1CCN(C(=O)C2c3ccccc3CCN2CC(=O)Nc2ccc(F)cc2Cl)CC1 (centres undefined)	mHTT-CaM PPI inh 88
COc1ccc(NC(=O)C2=C(C)NC(=O)NC2c2ccc(OC)cc2OC)c(OC)c1 (centres undefined)	mHTT-CaM PPI inh 73.0
COc1ccc(-c2cc3n(n2)CCCN(C(=O)c2cccn2C)C3)cc1	none
CCOc1ccc(/C=C2\C(=O)ON=C2C)cc1OC	mHTT-CaM PPI inh 64.0
COc1cccc(/C=C2\CN(C)C/C(=C\c3cccc(OC)c3OC)C2=O)c1OC	none
Cn1c(SCC(=O)c2ccccc2)nnc1-c1ccc(NC(=O)c2ccccc2Cl)cc1	none
COc1ccc(OCc2ccccc2)c(C=O)c1	none
O=C(Nc1ccccc1-c1nc2ccccc2[nH]1)c1ccccc1F	none
Cc1ccc(-n2nc3c(c2NC(=O)c2cccc([N+](=O)[O-])c2)CSC3)c(C)c1	none
